{
  "source": "PubChem BioAssay (Tox21)",
  "note": "Records with an inconclusive call do not appear. Unmarked numbers belong to inactive results. Calls of active or inactive are those of the source. Calls follow the shape of the dose curve; as a rule, active = well fitted activation curve with a large enough effect in the signal ratio in the repeat runs, with a control signal flat (not every such curve was filed as active); inconclusive = weak or mixed curves; inactive = flat fitted curve, though single readings scatter; the % refers to the signal ratio. % is scaled to controls: 0 for no effect and ±100 for the full control effect; potency is read from the fitted curve at half-maximal effect.",
  "data": [
    {"assay": "qHTS assay for small molecule activators of the heat shock response signaling pathway (AID 743210)", "conditions": "HeLa HSE-bla reporter, beta-lactamase ratio, 5 h; series mostly up to 62.6 µM; activation: at the top concentration", "text": "U.S. Tox21 Program National Center for Advancing Translational Sciences [NCATS] NIH Chemical Genomics Center [NCGC] U.S. Environmental Protection Agency [EPA] National Institutes of Environmental Health Sciences [NIEHS] National Toxicology Program [NTP] U.S. Food and Drug Administration [FDA] Tox21 Assay Overview: Various chemicals, environmental and physiological stress conditions may lead to the activation of heat shock response/ unfolded protein response (HSR/UPR). There are three heat shock transcription factors (HSFs) (HSF-1, -2, and -4) mediating transcriptional regulation of the human HSR. To identify the compounds that activate HSR signaling, HSE-bla HeLa cell line (Invitrogen, Carlsbad, CA, USA) containing a beta-lactamase reporter gene under the control of the heat shock response elements was used to screen the Tox21 10K compound library.\nTox21 Assay Protocol Summary: The CellSensor HSE-bla HeLa cells (Invitrogen, Carlsbad, CA, USA) were dispensed at 1500 cells/6uL/well into 1536-well black wall/clear bottom plates using a Multidrop combi (Thermo Fisher Scientific, Waltham, MA) dispenser. After the assay plates were incubated at 37 C and 5% CO2 overnight, 23 nL of compounds dissolved in DMSO, positive controls or DMSO only was transferred to the assay plate by a Pintool station (Kalypsys, San Diego, CA). The plates were incubated at 37 C for 5 h. After 1 uL of LiveBLAzerTM B/G FRET substrate was added using a Flying Reagent Dispenser (Beckman Coulter, Indianapolis, IN, USA), the plates were incubated at room temperature for 2.5 h, and fluorescence intensity was measured by an Envision plate reader (PerkinElmer, Shelton, CT).", "values": [
      {"compound": "CCn1cc(C(=O)O)c(=O)c2cc(F)c(N3CCNCC3)cc21", "activation": "0.051%"},
      {"compound": "CCOC(=O)c1ccc(OCCN2C[C@H](O)[C@@H](O)[C@H](O)[C@H]2CO)cc1", "activation": "0.0819%"},
      {"compound": "C=COCC(C)C", "activation": "0.249% [at 81.1 µM]"},
      {"compound": "CN1CC(=O)N2[C@H](c3ccc4c(c3)OCO4)c3[nH]c4ccccc4c3C[C@@H]2C1=O", "activation": "0.614%"},
      {"compound": "Cc1cc(O)c(C)c(C)c1O", "activation": "-1.81%"},
      {"compound": "CN1C(=O)OC(C)(C)C1=O", "activation": "0.779%"},
      {"compound": "CC(C)(c1ccccc1)c1ccccc1", "activation": "0.0992%"},
      {"compound": "Cc1ccc(C(C)(C)O)cc1", "activation": "-0.621%"},
      {"compound": "O=C(O)c1cccc(-c2noc(-c3ccccc3F)n2)c1", "activation": "0.05%"},
      {"compound": "Cc1c(C)c2c(c(C)c1OC(=O)CCC(=O)OCCO)CC[C@@](C)(CCC[C@H](C)CCC[C@H](C)CCCC(C)C)O2", "activation": "0.206%"},
      {"compound": "COc1ccc(OC(=O)N(CC(=O)O)Cc2ccc(OCCc3nc(-c4ccccc4)oc3C)cc2)cc1", "activation": "2.12%"},
      {"compound": "NCCNCCO", "activation": "-0.353% [at 81.1 µM]"},
      {"compound": "CC1(C)[C@@H](OC(=O)CCC(=O)O)CC[C@]2(C)[C@H]3C(=O)C=C4[C@@H]5C[C@@](C)(C(=O)O)CC[C@]5(C)CC[C@@]4(C)[C@]3(C)CC[C@@H]12", "activation": "3.57%"},
      {"compound": "O=C(Cn1ccnc1[N+](=O)[O-])NCCO", "activation": "0.357%"},
      {"compound": "N#CCc1ccc(Cl)cc1Cl", "activation": "-0.551%"},
      {"compound": "CCCCOc1ccc(OCCCN2CCOCC2)cc1", "activation": "0.288%"},
      {"compound": "C[C@]1(Cn2ccnn2)[C@H](C(=O)O)N2C(=O)C[C@H]2S1(=O)=O", "activation": "-0.675%"},
      {"compound": "CCC(C)(C)OC", "activation": "-0.0744%"},
      {"compound": "CCC(=O)OC", "activation": "-0.878% [at 81.1 µM]"},
      {"compound": "Cc1cc2c(OCC(CNC(C)(C)C)OC(=O)c3ccccc3)cccc2[nH]1", "note": "(stereo not given)", "activation": "0.935%"},
      {"compound": "OC(CCN1CCCC1)(c1ccccc1)C1CCCCC1", "note": "(stereo not given)", "activation": "-0.325%"},
      {"compound": "CC(C)=CCC1C(=O)N(c2ccccc2)N(c2ccccc2)C1=O", "Potency": "28.7 µM (active)"},
      {"compound": "Cc1cc(O)ccc1O", "activation": "-0.372% [at 81.1 µM]"},
      {"compound": "CCC=CC#N", "activation": "-0.0248%"},
      {"compound": "Nc1cccc2c1CN(C1CCC(=O)NC1=O)C2=O", "note": "(stereo not given)", "activation": "-0.868%"},
      {"compound": "CCCCCC#CC(=O)OC", "activation": "0.901%"},
      {"compound": "Nc1ncnc2c1ncn2[C@H]1CC[C@@H](CO)O1", "activation": "-1.79% [at 81.1 µM]"},
      {"compound": "Cc1cccc(N(C)C(=S)Oc2ccc3c(c2)CCC3)c1", "activation": "0.225%"},
      {"compound": "C=CCc1ccccc1OCC(O)CNC(C)C", "note": "(stereo not given)", "activation": "0.32%"},
      {"compound": "CN1C[C@H](C(=O)N[C@]2(C)O[C@@]3(O)[C@@H]4CCCN4C(=O)[C@H](Cc4ccccc4)N3C2=O)C[C@@H]2c3cccc4[nH]cc(c34)C[C@H]21", "activation": "0.1%"},
      {"compound": "C[C@@H]1CN(CCCn2c3ccccc3c3ccccc32)C[C@H](C)N1", "activation": "-1.11%"},
      {"compound": "C/C=C/C=C/C=O", "activation": "1.06%"},
      {"compound": "CC(C)(C)C(=O)C(=O)O", "activation": "-0.0572%"},
      {"compound": "Cc1ccco1", "activation": "-0.527%"},
      {"compound": "CCc1ccccc1", "activation": "0.124% [at 81.1 µM]"},
      {"compound": "C=C1c2cccc(O)c2C(O)=C2C(=O)[C@]3(O)C(O)=C(C(N)=O)C(=O)[C@@H](N(C)C)[C@@H]3[C@@H](O)[C@H]12", "activation": "-0.489%"},
      {"compound": "Nc1nnc(-c2ccc([N+](=O)[O-])o2)o1", "activation": "1.48%"},
      {"compound": "CC[N+](CC)(CCNC(=O)C(=O)NCC[N+](CC)(CC)Cc1ccccc1Cl)Cc1ccccc1Cl", "activation": "-0.677%"},
      {"compound": "Cc1ccccc1N=C(N)Nc1ccccc1C", "activation": "0.273%"},
      {"compound": "COC(=O)CCS", "activation": "-0.437%"}
    ]}
  ]
}
